Sampled rows, rich in hits. Any-hit rate of the full collection: about 13%.
Shiga toxin inh = blocks Shiga toxin action in Vero cells; Vero cells, Shiga toxin protein synthesis inhibition reporter; inhibition, % at 38.7 µM; hit rate 9.2% among 290,000; AID 2315; in the data active = inhibition mostly above about 28%, no sharp cut-off; inactive = mostly below about 43%; note: 0% is about no effect
Marburg entry inh = blocks Marburg virus binding to or entry into cells | Marburg virus pseudotyped entry inhibition, cell reporter | Potency, µM (top dose mostly 37.8 µM), inactives show at the highest dose activity change, negative = inhibition, most hits filed as inhibitors | hit rate 1.8% among 300,000 | AID 540276; calls by dose curve; tested in HEK293 cells; note: potency is the fitted concentration of half-maximal effect; % is set by controls: 0 for no effect and ±100 for the full control effect
FMDV antiviral = foot and mouth disease virus antiviral activity | FMDV antiviral cell-based qHTS | Potency, µM (doses to about 57.9 µM), without a hit: at the top dose activity change, negative = inhibition, usual class: inhibitors | hit rate 1.2% among 410,000 | AID 1159524; calls by dose curve; tested in HEK293T cells; note: read-out not given here; potency is the fitted concentration of half-maximal effect; % is set by controls: 0 for no effect and ±100 for the full control effect; nearly all actives have a fitted effect of over 45% in size
CHX counter = counter-screen hit for Shiga toxin inhibitors, cycloheximide; cell reporter, cycloheximide protein synthesis inhibition counterscreen; max response, %; hit rate 12% among 300,000; AID 2314; in the data active = max response mostly above about 13%, no sharp cut-off; inactive = mostly below about 14%; note: read at 38.3 µM for the half of the compounds with a filed dose; 0% is about no effect
LASV entry inh = inhibitors of Lassa virus binding or cell entry | Lassa virus pseudotype entry inhibition, cell reporter | Potency, µM (top dose mostly 37.9 µM), inactives show at the highest dose activity change, negative = inhibition, most hits filed as inhibitors | hit rate 1.2% among 300,000 | AID 540256; calls by dose curve; tested in HEK293 cells; note: potency is the fitted concentration of half-maximal effect; % is set by controls: 0 for no effect and ±100 for the full control effect; nearly all actives have a fitted effect of over 50% in size
HCV inhibitor = blocks hepatitis C virus. Potency, µM (highest dose often 41.8 µM), for the others: at the top dose activity change, negative = inhibition, actives largely listed as inhibitors. AID 651820. hit rate 3.4% among 340,000. Huh7.5.1 HCVcc-Cre infection, luciferase reporter, 44 h; active = well fitted inhibition curve with a large enough effect; inconclusive = small, poorly fitted or top-dose-only effect, or another doubt; inactive = no such curve, though single readings can be large or run the other way; note: potency is the fitted concentration of half-maximal effect; % is set by controls: 0 for no effect and ±100 for the full control effect
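Antiviral activity was scored by luciferase reporter output from cells infected with HCVcc-Cre (~0.5 moi) in presence of compound, 44 h infection period, cells seeded 1,000/well 4 h prior.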
* = called active by the depositor; ? = inconclusive; · = no result given; + = active, no number; [ ] = another dose, or the depositor's remark.

SMILES	Shiga toxin inh	Marburg entry inh	FMDV antiviral	CHX counter	LASV entry inh	HCV inhibitor
COCCCn1c(SCC(=O)Nc2ccc(C(C)=O)cc2)nc2ccccc2c1=O	80*	16%	64%	45*	20%	-9%
c1ccc(CCNc2nc3ccccc3n3nnnc23)cc1	21	18%	5%	5	2%	20%
CCCCCCCCCC(=O)N/N=C(\C)c1cccnc1	-4	12%[46.1 µM]	-29%	-1	4%	16%
CC1(C)NC(=O)N(CCOCCOc2ccc3ccccc3c2Br)C1=O	44	20%	24%	37*	20%	?
Cc1ccccc1NC(=O)CNc1ccc(Cl)c(C(F)(F)F)c1	-2	?	-16%	-1	2%	4%
Cc1c(C(=O)NCCCN2CCOCC2)oc2c1C1(CCC2)SCCS1	+	-16%	11%	7	-18%	-11%
COc1cccc(C(=O)OCC(=O)NCc2ccc3c(c2)OCO3)c1OC	·	-5%	-5%	·	19%	3%
COc1ccc(OCCSc2nnc(CC(=O)Nc3cccc(Cl)c3Cl)n2C)cc1	36	?	9%	23*	45%[14.3 µM]	·
Cc1cc(C)c(OCC(=O)Nc2nnn(C)n2)c(Br)c1	2	3%[46.1 µM]	9%	-3	-6%	7%
CS(=O)(=O)c1cnc2c(-c3ccc(F)cc3)cnn2c1N	61*	5%	50%	58*	6%	-16%
O=C(Nc1nccs1)C1CCCCN1S(=O)(=O)c1ccccc1 (configuration not stated)	5	·	-9%	2	·	13%
CCCc1ccc(C(=O)NNc2cccc(C)c2)cc1	46*	4µM*	27%	29*	?	-26%
Cc1nc2cc(NC(=O)NCc3ccc4c(c3)OCO4)ccc2o1	2	8%	·	-1	5%	-6%
CCn1cc(C(=O)O)c(=O)c2cc(F)c(N3CCN(S(=O)(=O)c4ccc(NC(C)=O)cc4)CC3)cc21	-10	3%	-17%	-7	7%	-4%
COc1ccccc1-c1nnc(SCC(=O)Nc2nc(-c3ccccc3)cs2)n1C	28	23µM*	32µM*	12	23µM*	?
CCCC(C)NC(=O)c1ccc2[nH]c3c(c2c1)CC(C)CC3 (configuration not stated)	49	-16%	28%	28*	-29%	?
CCC(C)c1ccc(NC(=S)NC(C)C2CCCO2)cc1 (configuration not stated)	38*	·	34%	10*	·	-10%
CC(Sc1nnnn1C)C(=O)Nc1nc(-c2ccc(F)c(F)c2)cs1 (configuration not stated)	·	·	0%	·	·	?
CC(C)Oc1cccc(OCCN2C(=O)c3ccccc3C2=O)c1	36*	?	41%	27*	-18%	11%
CC(C)CNc1ncnc2c1sc1nc(N3CCOCC3)c3c(c12)CC(C)(C)OC3	-22	18%	0%	18	-8%	?
CCOC(=O)N1CCC(NC(=O)c2ccc3c(c2)N(C)C(=O)/C(=C/c2cccc(OC)c2)S3)CC1	-7	·	?	-3	·	3.2µM*
CN(C)C(=O)CCc1ccc2c3c([nH]c2c1)[C@]1(CCC2CCCC2)[C@@H](C(=O)N2CCOCC2)C[C@H](CC(=O)NCC24CC5CC(CC(C5)C2)C4)C(=O)N1CC3	·	·	?	·	·	-2%
COc1ccc2cc3cc(C(=O)NCc4ccco4)oc3nc2c1	-6	-13%	10%	-1	?	?
COc1ccc(S(=O)(=O)Nc2ccc(F)cc2)cc1N(C)S(=O)(=O)c1ccc(Cl)cc1	10	21µM*	·	5	?	?
Cc1cc(C)n(Cc2ccc(Cl)cc2Cl)c(=O)c1S(=O)(=O)c1ccccc1	8	0%	-18%	11*	?	-5%
SMILES	Shiga toxin inh	Marburg entry inh	FMDV antiviral	CHX counter	LASV entry inh	HCV inhibitor
COc1ccc(-n2c(-c3ccc(Br)cc3)c[n+]3c2CCc2ccccc2-3)cc1	1	12µM*	?	14*	?	?
COc1ccc(/C=C(/CC(=O)Nc2ccccc2)c2nc3ccccc3s2)cc1	9	5%[46.1 µM]	33%	13	19%[46.1 µM]	-10%
COc1cc(NC(=O)COC(=O)c2[nH]c(C)c(C(C)=O)c2C)cc(OC)c1	·	?	?	·	-22%[46.1 µM]	10µM*
Oc1ccc(C(=S)N2CCN(c3cccc(Cl)c3)CC2)cc1	3	?	-23%	-1	?	-11%
CCc1ccc2c(c1)/C(=C/C(=O)c1cccs1)C(=O)N2	-33	?	20µM*	-8	?	22µM*
Cc1cc(C)n(-c2ccc(C(=O)N3CCc4ccccc43)cc2)n1	63*	-17%	-20%	18*	18%	?
C=CCN(c1ccccc1)S(=O)(=O)c1cccc(C(=O)Oc2ccc3c(C)cc(=O)oc3c2)c1	-1	16%	-9%	-4	4%	-3%
CC(=O)c1cccc(NC(=O)c2ccc3c(c2)CCCC3)c1	57*	·	35%	53*	·	11µM*
Cc1cccc(C(=O)N2CCC(=O)N([C@H](COCc3cccc(Cl)c3)Cc3ccccc3)CC2)c1	-14	·	-20%	5	·	·
Cc1cc(=O)[nH]c(N/N=C/c2ccc(-c3ccc(F)cc3)o2)n1	50	5%[46.1 µM]	0%	15	9%	-19%
S=C(NCc1ccccc1)Nc1ccc2ccccc2c1	102*	?	54%	76*	15%[46.1 µM]	-11%
CC(=O)Nc1sc2c(c1C#N)CCCC2	1	20%[46.1 µM]	38%	4	7%	11µM*
CCOc1ccccc1/C=C/C(=O)c1ccc(Cl)cc1	23	?	-10%	15*	-6%	-15%
CCOc1oc(-c2ccc(OC)cc2)nc1C(F)(F)F	32	19%	26%	3	-1%	13%
CCn1nc(C)c(Br)c1C(=O)Sc1ccccc1Cl	-3	-10%[46.1 µM]	22µM*	-3	3%	10%
CSCCC(NC(=O)c1ccccc1)C(=O)N1CC=C(c2ccccc2)CC1 (configuration not stated)	11	?	9%	11	11µM*	?
O=C(NC1CCSC1=O)c1ccc(Cl)cc1 (configuration not stated)	-8	3%	-9%	-2	6%	-9%
CCN(Cc1ccc(OC)c(COC)c1)CC1CCCN(CCc2cccc(OC)c2)C1 (configuration not stated)	-8	·	-30%	1	·	7.9µM*
COc1ccccc1/C=C/C(=O)NC(=S)NC(C)C	57*	?	-29%	17*	-15%	-13%
O=C(Cn1cc2c(n1)CCCC2)N1CCCc2ccccc21	76*	·	26%	18*	·	-1%
Cc1cc(C(=O)CN2C(=O)NC3(CCCc4sccc43)C2=O)c(C)n1-c1ccccc1 (configuration not stated)	29*	-9%	0%	39*	?	?
Cc1c(C(=O)NCc2cccc([N+](=O)[O-])c2)sc(=O)n1Cc1ccc(C(C)C)cc1	·	·	-24%	·	·	·
COc1ccc(OC)c(S(=O)(=O)N2CCC(C(=O)Nc3cccc(C)c3C)CC2)c1	-13	-7%	-29%	1	0%	-20%
c1ccc(Nc2ccccc2Nc2ccccn2)nc1	6	?	-15%	0	29%	-2%
O=C(NC1CCCCCC1)c1ccc(Cl)c(S(=O)(=O)N2CCOCC2)c1	-3	2%[46.1 µM]	5%	1	1%	-18%

Screening results (PubChem BioAssay)
